Columns and labels:
[1] = molecular target: T1, Ephrin type-A receptor 3 (Homo sapiens) (UniProt P29320); settings: at 10 µM
T1 sequence (whole entry): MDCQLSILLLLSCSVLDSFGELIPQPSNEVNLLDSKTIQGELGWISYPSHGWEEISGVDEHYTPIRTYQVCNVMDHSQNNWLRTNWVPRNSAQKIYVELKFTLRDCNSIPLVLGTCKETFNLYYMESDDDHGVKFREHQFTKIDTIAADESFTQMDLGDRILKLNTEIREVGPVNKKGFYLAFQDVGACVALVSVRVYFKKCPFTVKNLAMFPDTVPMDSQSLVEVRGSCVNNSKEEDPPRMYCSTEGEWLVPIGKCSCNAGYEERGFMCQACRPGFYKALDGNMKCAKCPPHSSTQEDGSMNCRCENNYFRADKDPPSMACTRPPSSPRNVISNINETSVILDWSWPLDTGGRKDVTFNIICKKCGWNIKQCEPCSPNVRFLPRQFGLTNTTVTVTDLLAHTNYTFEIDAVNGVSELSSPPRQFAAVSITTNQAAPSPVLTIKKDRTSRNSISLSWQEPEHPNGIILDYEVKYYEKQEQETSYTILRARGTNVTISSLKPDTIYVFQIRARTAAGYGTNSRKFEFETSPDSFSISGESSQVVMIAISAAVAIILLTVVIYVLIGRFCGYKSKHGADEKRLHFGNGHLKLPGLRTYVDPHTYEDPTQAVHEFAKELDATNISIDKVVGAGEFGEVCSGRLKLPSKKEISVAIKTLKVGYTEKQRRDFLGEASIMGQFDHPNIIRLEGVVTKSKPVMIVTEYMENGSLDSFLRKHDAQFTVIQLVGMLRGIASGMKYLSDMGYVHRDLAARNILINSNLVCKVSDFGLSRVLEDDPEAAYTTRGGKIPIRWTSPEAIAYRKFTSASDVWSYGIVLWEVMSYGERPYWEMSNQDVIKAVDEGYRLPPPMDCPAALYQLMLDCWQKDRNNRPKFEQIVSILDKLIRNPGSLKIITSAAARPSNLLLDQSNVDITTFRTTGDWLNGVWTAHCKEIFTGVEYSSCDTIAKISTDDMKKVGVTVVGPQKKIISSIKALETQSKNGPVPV

[2] = molecular target: Ephrin type-A receptor 7 (Homo sapiens) (UniProt Q15375); settings: at 1 µM
[3] = molecular target: Ephrin type-A receptor 7 (Homo sapiens) (UniProt Q15375); settings: at 10 µM
[4] = molecular target: T2, Ephrin type-A receptor 8 (Homo sapiens) (UniProt P29322); settings: at 1 µM
T2 sequence (whole entry): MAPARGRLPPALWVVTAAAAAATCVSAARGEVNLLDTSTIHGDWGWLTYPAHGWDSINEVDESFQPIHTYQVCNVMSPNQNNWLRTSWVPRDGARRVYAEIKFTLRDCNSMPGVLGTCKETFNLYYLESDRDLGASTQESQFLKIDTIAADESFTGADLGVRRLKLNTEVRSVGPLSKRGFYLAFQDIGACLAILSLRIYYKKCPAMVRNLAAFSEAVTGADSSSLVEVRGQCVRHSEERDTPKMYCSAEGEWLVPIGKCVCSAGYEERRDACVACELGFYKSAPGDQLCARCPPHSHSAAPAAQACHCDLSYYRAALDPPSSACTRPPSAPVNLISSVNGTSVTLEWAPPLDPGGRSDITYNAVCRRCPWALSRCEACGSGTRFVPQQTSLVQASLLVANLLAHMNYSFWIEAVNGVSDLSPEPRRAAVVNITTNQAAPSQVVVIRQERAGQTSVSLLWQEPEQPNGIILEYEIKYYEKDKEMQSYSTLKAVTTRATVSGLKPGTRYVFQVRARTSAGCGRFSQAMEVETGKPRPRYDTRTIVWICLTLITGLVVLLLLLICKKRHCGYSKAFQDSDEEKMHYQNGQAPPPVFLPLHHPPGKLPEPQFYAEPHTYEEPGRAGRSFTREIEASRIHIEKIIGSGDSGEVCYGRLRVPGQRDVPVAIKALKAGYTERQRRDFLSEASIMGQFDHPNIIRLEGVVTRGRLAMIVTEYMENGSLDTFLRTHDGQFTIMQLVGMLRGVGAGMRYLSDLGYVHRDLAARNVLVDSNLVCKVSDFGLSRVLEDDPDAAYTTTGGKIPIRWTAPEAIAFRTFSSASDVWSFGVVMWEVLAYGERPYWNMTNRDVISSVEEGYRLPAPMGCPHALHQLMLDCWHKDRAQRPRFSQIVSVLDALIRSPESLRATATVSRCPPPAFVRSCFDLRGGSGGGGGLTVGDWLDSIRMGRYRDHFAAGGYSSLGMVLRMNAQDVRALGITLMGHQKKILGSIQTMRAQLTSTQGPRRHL

[5] = molecular target: T2, Ephrin type-A receptor 8 (Homo sapiens); settings: at 10 µM
[6] = molecular target: T3, Ephrin type-B receptor 1 (Homo sapiens) (UniProt P54762); settings: at 1 µM
T3 sequence (whole entry): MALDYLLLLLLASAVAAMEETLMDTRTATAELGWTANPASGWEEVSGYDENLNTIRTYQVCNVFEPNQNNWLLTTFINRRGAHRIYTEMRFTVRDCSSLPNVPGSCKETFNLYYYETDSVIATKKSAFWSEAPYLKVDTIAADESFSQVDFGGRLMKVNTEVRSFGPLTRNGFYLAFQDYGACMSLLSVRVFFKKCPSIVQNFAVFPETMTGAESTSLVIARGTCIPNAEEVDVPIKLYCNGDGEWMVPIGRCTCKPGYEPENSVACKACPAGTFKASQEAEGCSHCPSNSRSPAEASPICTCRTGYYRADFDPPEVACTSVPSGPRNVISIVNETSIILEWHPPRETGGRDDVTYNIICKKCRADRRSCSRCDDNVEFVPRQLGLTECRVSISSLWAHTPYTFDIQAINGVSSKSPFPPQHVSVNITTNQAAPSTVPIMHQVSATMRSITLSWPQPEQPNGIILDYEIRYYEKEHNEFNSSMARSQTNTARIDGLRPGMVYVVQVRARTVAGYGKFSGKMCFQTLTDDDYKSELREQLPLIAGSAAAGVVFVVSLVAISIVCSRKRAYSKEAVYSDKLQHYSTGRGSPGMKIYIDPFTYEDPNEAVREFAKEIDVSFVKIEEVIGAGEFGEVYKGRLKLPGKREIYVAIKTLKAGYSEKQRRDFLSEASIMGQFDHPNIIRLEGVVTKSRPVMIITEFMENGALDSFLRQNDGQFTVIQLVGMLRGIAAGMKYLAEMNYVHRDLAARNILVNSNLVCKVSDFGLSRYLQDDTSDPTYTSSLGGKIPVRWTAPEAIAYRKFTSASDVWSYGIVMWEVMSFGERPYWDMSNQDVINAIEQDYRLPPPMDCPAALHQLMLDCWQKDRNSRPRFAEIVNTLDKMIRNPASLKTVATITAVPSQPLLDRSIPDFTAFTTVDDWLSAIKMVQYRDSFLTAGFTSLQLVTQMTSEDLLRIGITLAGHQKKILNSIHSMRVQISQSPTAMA

[7] = molecular target: T3, Ephrin type-B receptor 1 (Homo sapiens); settings: at 10 µM
[8] = molecular target: T4, Ephrin type-B receptor 2 (Homo sapiens) (UniProt P29323); settings: at 1 µM
T4 sequence (whole entry): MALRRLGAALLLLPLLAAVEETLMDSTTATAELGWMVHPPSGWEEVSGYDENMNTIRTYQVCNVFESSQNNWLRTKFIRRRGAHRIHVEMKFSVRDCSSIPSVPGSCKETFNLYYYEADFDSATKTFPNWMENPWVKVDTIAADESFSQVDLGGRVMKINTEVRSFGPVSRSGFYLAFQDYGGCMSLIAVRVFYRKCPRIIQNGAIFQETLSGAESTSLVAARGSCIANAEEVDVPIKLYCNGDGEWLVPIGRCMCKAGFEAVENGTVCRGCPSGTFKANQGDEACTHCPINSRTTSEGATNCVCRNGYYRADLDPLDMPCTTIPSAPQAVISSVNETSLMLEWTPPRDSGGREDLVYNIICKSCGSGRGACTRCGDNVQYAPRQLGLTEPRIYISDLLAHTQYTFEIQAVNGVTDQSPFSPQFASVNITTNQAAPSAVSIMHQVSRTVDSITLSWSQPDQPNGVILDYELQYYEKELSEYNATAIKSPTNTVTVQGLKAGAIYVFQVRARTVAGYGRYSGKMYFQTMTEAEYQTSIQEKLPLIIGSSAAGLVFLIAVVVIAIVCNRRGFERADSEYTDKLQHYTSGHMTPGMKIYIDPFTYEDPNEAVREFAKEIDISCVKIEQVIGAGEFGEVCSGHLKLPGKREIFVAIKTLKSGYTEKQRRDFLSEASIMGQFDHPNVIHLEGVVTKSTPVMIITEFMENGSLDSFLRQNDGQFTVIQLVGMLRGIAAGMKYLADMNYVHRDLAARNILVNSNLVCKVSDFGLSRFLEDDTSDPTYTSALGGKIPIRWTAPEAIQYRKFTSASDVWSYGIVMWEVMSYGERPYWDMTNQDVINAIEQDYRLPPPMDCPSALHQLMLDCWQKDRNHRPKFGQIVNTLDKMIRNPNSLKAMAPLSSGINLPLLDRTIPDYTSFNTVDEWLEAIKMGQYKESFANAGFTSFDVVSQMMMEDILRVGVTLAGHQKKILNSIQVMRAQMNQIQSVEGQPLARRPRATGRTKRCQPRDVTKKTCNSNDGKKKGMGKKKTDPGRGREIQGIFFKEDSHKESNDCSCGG

[9] = molecular target: T4, Ephrin type-B receptor 2 (Homo sapiens); settings: at 10 µM
[10] = molecular target: T5, Ephrin type-B receptor 4 (Homo sapiens) (UniProt P54760); settings: at 1 µM
T5 sequence (whole entry): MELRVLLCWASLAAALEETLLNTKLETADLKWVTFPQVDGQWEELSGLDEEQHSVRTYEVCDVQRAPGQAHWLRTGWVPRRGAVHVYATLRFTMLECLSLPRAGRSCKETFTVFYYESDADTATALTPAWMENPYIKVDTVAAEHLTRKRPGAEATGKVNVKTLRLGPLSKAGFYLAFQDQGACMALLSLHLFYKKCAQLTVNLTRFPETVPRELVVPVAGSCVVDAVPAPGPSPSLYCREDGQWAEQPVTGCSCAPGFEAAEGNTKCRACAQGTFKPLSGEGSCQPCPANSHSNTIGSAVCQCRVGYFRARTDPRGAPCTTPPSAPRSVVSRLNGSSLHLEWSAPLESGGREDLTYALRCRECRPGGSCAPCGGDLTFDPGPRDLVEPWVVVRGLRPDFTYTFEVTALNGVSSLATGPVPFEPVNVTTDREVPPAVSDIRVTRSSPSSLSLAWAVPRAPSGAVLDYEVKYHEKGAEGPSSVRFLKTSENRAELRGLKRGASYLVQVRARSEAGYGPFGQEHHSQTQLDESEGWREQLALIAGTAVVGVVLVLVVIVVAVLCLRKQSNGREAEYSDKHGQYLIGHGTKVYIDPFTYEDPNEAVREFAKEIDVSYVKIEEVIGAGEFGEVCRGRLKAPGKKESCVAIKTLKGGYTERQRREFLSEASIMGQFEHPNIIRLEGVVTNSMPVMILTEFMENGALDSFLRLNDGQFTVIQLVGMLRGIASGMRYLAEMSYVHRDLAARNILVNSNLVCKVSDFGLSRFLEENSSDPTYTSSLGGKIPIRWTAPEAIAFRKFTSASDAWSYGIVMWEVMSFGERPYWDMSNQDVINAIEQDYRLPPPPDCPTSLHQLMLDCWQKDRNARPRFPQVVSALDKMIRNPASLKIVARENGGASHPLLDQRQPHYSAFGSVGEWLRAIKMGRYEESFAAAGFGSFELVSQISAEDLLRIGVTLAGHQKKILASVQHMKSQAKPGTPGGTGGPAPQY

[11] = molecular target: T5, Ephrin type-B receptor 4 (Homo sapiens); settings: at 10 µM
[12] = molecular target: Focal adhesion kinase 1 (Homo sapiens) (UniProt Q05397); settings: at 1 µM
[13] = molecular target: Ephrin type-A receptor 4 (Homo sapiens) (UniProt P54764); settings: at 10 µM
[14] = molecular target: Ephrin type-A receptor 5 (Homo sapiens) (UniProt P54756); settings: at 1 µM
[15] = molecular target: Ephrin type-A receptor 5 (Homo sapiens) (UniProt P54756); settings: at 10 µM
[16] = molecular target: T6, Ephrin type-B receptor 3 (Homo sapiens) (UniProt P54753); settings: at 1 µM
T6 sequence (whole entry): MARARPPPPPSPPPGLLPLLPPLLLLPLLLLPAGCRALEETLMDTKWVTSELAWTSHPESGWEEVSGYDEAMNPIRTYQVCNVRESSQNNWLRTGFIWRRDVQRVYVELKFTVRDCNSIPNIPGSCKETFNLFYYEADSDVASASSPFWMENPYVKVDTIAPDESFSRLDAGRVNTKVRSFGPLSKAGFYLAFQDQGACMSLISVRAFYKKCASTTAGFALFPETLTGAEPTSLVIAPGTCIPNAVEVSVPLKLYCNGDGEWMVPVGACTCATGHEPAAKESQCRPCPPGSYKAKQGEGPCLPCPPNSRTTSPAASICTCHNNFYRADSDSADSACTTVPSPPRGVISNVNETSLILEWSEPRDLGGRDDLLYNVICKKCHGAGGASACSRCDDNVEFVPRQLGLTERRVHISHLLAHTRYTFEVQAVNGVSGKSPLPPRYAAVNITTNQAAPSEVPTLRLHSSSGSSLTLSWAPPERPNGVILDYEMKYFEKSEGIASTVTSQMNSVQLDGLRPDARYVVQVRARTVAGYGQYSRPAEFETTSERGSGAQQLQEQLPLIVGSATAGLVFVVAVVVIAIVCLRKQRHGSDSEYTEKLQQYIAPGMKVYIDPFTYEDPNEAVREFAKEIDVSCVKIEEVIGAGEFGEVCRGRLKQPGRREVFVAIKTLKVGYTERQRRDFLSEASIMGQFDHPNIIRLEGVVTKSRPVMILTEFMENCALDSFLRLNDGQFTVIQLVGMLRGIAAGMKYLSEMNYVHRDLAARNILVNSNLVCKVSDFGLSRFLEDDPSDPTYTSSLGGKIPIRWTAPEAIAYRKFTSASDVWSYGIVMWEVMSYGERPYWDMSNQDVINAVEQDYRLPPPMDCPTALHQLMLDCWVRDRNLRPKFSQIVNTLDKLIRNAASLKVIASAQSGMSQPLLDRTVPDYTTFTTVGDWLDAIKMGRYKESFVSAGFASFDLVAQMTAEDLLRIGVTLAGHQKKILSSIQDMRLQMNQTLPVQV

[17] = molecular target: T6, Ephrin type-B receptor 3 (Homo sapiens); settings: at 10 µM
[18] = molecular target: Receptor tyrosine-protein kinase erbB-4 (Homo sapiens) (UniProt Q15303); settings: at 10 µM

Focal adhesion kinase 1 (Homo sapiens), sequence (Q05397 2-1052 limits assumed): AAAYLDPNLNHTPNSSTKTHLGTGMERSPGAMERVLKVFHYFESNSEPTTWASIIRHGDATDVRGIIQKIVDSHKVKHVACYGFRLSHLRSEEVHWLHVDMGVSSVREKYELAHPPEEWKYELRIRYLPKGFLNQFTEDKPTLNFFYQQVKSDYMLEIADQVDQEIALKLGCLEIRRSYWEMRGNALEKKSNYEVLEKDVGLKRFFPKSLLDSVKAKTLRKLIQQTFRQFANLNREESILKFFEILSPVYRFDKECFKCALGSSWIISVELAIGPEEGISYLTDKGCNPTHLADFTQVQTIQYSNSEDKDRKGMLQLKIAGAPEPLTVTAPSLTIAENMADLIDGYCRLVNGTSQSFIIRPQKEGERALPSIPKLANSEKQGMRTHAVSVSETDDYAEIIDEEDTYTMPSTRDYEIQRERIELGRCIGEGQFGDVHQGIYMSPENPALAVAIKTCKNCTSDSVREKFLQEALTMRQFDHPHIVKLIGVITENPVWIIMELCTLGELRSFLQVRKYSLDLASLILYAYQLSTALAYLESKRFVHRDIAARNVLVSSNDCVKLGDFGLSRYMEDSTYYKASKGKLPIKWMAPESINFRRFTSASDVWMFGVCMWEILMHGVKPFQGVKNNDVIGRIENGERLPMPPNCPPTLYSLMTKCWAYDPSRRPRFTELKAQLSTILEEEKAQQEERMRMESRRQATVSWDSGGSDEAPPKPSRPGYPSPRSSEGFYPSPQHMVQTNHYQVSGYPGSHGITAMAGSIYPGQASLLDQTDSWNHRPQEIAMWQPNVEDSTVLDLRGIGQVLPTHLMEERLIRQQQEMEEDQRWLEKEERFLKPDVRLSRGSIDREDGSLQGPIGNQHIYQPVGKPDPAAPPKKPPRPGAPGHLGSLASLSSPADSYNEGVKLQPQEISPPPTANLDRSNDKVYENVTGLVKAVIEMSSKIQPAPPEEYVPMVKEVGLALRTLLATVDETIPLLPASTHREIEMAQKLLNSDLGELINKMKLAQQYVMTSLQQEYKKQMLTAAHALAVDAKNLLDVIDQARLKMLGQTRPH
Ephrin type-A receptor 5 (Homo sapiens), sequence (P54756 whole entry): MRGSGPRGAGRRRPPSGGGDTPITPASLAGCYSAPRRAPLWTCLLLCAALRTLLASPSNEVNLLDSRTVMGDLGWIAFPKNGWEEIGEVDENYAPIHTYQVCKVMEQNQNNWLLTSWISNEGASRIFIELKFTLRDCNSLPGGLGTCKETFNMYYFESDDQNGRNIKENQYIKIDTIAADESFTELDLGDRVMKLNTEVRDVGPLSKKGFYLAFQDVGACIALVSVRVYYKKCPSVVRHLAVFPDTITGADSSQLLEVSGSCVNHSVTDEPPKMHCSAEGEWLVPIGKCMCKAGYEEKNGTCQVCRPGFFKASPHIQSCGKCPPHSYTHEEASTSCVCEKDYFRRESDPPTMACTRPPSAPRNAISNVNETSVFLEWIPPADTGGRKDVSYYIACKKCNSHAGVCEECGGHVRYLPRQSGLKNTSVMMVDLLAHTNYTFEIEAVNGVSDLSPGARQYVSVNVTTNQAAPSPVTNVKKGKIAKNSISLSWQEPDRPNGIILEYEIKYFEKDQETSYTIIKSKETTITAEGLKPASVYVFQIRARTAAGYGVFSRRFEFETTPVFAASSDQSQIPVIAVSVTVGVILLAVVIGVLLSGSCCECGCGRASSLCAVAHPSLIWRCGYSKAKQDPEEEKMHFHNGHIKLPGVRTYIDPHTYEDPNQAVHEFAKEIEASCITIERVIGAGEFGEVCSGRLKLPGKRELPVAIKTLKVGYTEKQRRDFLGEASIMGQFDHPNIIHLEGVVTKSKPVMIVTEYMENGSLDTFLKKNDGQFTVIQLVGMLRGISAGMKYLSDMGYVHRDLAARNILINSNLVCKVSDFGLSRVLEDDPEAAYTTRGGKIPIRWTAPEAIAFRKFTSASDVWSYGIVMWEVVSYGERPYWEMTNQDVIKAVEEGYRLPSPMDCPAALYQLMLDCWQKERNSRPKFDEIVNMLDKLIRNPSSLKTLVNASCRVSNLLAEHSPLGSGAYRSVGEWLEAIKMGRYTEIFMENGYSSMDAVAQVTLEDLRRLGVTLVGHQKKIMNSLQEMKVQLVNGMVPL
Ephrin type-A receptor 7 (Homo sapiens), sequence (Q15375 28-998 limits assumed): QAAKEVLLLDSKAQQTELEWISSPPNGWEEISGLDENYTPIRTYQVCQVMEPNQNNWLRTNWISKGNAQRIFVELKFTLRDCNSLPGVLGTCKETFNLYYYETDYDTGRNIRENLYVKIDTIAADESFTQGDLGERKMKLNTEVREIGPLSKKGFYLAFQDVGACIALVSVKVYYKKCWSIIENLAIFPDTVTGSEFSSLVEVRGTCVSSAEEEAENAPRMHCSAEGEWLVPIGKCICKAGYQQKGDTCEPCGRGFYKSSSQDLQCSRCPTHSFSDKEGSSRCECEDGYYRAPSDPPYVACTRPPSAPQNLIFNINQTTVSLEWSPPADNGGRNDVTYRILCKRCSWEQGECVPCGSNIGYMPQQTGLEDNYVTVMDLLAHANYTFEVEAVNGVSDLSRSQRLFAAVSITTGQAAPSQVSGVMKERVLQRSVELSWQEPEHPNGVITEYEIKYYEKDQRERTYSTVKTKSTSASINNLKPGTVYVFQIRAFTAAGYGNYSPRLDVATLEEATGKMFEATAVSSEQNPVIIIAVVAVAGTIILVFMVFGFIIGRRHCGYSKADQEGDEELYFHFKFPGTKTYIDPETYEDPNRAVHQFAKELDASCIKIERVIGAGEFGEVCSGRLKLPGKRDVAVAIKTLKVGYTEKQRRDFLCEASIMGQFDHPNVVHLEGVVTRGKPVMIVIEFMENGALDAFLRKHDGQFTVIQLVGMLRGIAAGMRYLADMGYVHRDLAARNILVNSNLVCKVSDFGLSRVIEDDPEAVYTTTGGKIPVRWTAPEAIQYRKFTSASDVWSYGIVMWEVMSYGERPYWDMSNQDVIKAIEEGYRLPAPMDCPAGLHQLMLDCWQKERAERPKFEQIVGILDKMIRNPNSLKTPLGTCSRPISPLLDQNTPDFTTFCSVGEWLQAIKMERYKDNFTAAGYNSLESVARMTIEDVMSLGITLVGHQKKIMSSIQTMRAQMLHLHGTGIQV
Ephrin type-A receptor 4 (Homo sapiens), sequence (P54764 whole entry): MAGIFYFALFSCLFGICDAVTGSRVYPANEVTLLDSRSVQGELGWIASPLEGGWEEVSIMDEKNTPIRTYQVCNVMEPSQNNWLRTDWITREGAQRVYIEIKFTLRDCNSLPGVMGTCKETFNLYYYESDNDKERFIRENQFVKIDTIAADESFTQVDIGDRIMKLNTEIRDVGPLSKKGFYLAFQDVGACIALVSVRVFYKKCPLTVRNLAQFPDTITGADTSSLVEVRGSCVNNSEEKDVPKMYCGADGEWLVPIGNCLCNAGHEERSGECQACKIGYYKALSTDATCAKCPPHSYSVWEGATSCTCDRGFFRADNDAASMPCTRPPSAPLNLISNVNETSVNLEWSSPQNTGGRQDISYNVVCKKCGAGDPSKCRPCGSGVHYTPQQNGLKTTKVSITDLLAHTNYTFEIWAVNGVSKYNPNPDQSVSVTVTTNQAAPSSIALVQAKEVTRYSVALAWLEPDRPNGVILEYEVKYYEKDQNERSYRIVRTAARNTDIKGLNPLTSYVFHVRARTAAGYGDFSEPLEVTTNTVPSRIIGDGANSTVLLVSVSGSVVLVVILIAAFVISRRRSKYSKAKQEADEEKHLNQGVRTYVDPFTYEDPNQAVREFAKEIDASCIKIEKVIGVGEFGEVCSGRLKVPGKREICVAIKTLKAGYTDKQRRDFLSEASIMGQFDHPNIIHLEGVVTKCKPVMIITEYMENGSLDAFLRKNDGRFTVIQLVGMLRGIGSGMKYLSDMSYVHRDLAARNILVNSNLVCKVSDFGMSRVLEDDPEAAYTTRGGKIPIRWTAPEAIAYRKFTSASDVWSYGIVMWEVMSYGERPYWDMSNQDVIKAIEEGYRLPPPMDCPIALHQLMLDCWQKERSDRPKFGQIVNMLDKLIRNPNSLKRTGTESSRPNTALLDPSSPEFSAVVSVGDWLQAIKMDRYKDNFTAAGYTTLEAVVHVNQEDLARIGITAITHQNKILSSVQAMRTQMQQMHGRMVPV

Compound | residual activity [1] [%] | residual activity [2] [%] | residual activity [3] [%] | residual activity [4] [%] | residual activity [5] [%] | residual activity [6] [%] | residual activity [7] [%] | residual activity [8] [%] | residual activity [9] [%] | residual activity [10] [%] | residual activity [11] [%] | residual activity [12] [%] | residual activity [13] [%] | residual activity [14] [%] | residual activity [15] [%] | residual activity [16] | residual activity [17] [%] | residual activity [18] [%]
O=C1Cc2c([nH]c3ccc(Br)cc23)-c2ccccc2N1 | 58 | 98 | 72 | 95 | 82 | 98 | 76 | 121 | 120 | 89 | 71 | 82 | – | – | – | – | – | –
CC(C)[C@H](CO)Nc1nc(Nc2cc(N)cc(Cl)c2)c2ncn(C(C)C)c2n1 | 52 | – | – | 93 | 59 | – | – | 92 | 7 | 57 | 6 | 42 | 63 | 86 | 23 | 92% (inactive) | 116 | 84
